Values joined by “and” are separate entries in the source; they are usually repeats but may differ in a detail not shown here. Equal entries are not always repeated. Structures can show the parent of a compound that is named as a salt.

As a reminder, the cell viability is a read-out of living cells in per cent, often relative to untreated cells.

The assay concerns K562. The assay is described as follows: cell viability relative to vehicle control; higher = less cytotoxic. The note with it: 10 µM; SRSF2 genotype: SRSF2 P95H/wt. The procedure, abridged:
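Each screen used CRISPR-edited mutant and wild-type clones from four leukaemia lines. Compounds were acoustically dispensed at a single 10 µM dose, and CellTiter-Glo luminescence was read after 48 h with the supernatant first removed. Viability was analysed in Genedata Screener and given as percent of the on-plate vehicle control.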
Consider `COc1ccc2c(c1)c(CC(=O)OCC(=O)O)c(C)n2C(=O)c1ccc(Cl)cc1` [Acemetacin (Emflex)], for which the cell viability is 101% and 98.4%.

As for `CC(c1cc2ccccc2s1)N(O)C(N)=O` (centres undefined) [Zileuton], the cell viability is 101% and 96.3%.

`COc1ccc(C(=O)CC(=O)c2ccc(C(C)(C)C)cc2)cc1` [Avobenzone (Parsol 1789)]: the cell viability is 87.3% and 92.5%.

Turning to `CNC(=O)[C@H](Cc1ccccc1)NC(=O)[C@H](CC(C)C)[C@H](CSc1cccs1)C(=O)NO` [Batimastat (BB-94)], the cell viability is 91.3% and 94.3%.

In the case of `Nc1ncnc2c1c(-c1cccc(OCc3ccccc3)c1)cn2C1CC(CN2CCCC2)C1` (centres undefined), the cell viability is 85.5% and 90.3%.

Regarding `C=C1C[C@@]23CC[C@H]4[C@@](C)(CCC[C@@]4(C)C(=O)O)[C@@H]2CC[C@@H]1C3` [Kaurenoic acid], the cell viability was 105% and 103%.

As for `CC(C)[C@H](NC(=O)[C@H](CC(=O)O)NC(=O)[C@H](CCCCN)NC(=O)[C@@H](N)CCCN=C(N)N)C(=O)N[C@@H](Cc1ccc(O)cc1)C(=O)O` [Thymopentin], the cell viability was 92.2% and 89.2%.

In the case of `C=CC(=O)Nc1cccc(Nc2nc(Nc3ccc(NC4CN(CCF)C4)cc3OC)ncc2C(F)(F)F)c1`, the cell viability was 55.2% and 53.1%.

`CC1(C)O[C@@H]2[C@@H](CO[C@@]3(COS(N)(=O)=O)OC(C)(C)O[C@@H]23)O1` [Topiramate]: the cell viability was 99.1% and 107%.

For the molecule `O=S(=O)(NCCSSCCNS(=O)(=O)c1cc(Cl)ccc1Cl)c1cc(Cl)ccc1Cl`, the cell viability is 80.6% and 84.4%.

For the molecule `COC(=O)CCC(C)C1CCC2C3C(O)CC4CC(O)CCC4(C)C3CC(O)C12C` (centres undefined) [Methyl Cholate], the cell viability is 97.3% and 98.1%.

Turning to `COc1ccc(C2=NC(c3ccc(Cl)cc3)C(c3ccc(Cl)cc3)N2C(=O)N2CCNC(=O)C2)c(OC(C)C)c1` (centres undefined) [Nutlin-3b], the cell viability was 90.3% and 93.2%.

In the case of `Clc1ncnc2nc[nH]c12` [6-Chloropurine], the cell viability was 88.9% and 82.6%.

For `CCC1=C[C@@H]2CN(C1)Cc1c([nH]c3ccccc13)[C@@](C(=O)OC)(c1cc3c(cc1OC)N(C)[C@H]1[C@@](O)(C(=O)OC)[C@H](OC(C)=O)[C@]4(CC)C=CCN5CC[C@]31[C@@H]54)C2` [Vinorelbine Tartrate], the cell viability was 15% and 35%.

In the case of `Cc1nccn1CC1CCc2c(c3ccccc3n2C)C1=O` (centres undefined) [Ondansetron hydrochloride (Zofran)], the cell viability is 96.1% and 89.4%.

Consider `CC(C)=CCCC(C)(O)C1CCC2(C)C1C(O)CC1C3(C)CCC(O)C(C)(C)C3CCC12C` [(20S)-Protopanaxadiol], for which the cell viability is 98% and 105%.

Turning to `C[C@@H]1O[C@@H](O[C@@H]2[C@@H](O)[C@H](OCCc3ccc(O)c(O)c3)O[C@H](CO)[C@H]2OC(=O)/C=C/c2ccc(O)c(O)c2)[C@H](O)[C@H](O)[C@H]1O` [Verbascoside], the cell viability is 86.6% and 86%.

In the case of `C=C1C[C@@]23CC[C@H]4[C@@](C)(CCC[C@@]4(C)C(=O)O)[C@@H]2CC[C@]1(O[C@@H]1O[C@@H](CO)[C@@H](O)[C@H](O)[C@@H]1O[C@@H]1O[C@@H](CO)[C@@H](O)[C@H](O)[C@@H]1O)C3` [Steviolbioside], the cell viability was 111% and 108%.

With `CNc1ccc([N+](=O)[O-])c(Nc2ccc3[nH]ncc3c2)n1`, the cell viability was 59.1% and 76.9%.

For the molecule `CN(C)/N=N/c1[nH]cnc1C(N)=O` [Dacarbazine (DTIC-Dome)], the cell viability is 117% and 112%.

As to `Cc1ccc(CN(CC(O)COc2cccc3[nH]ccc23)C(C)(C)C)cc1` (centres undefined), the cell viability was 71% and 71.5%.

For `CN1CCN(C2=Nc3cc(Cl)ccc3Nc3ccccc32)CC1` [Clozapine (Clozaril)], the cell viability is 85.7% and 106%.

As to `C[C@]1(O)C[C@@H](O)[C@@H]2C=CO[C@@H](O[C@@H]3O[C@H](CO)[C@@H](O)[C@H](O)[C@H]3O)[C@@H]21` [Leonuride], the cell viability is 105% and 99.7%.

Take `CCCCCCCCCC(C)O` (centres undefined) [2-Undecanol]: the cell viability is 109% and 107%.

Regarding `CC(C)(C)n1nc(-c2ccc(Cl)cc2)c2c(N)ncnc21`, the cell viability is 56.2% and 78.5%.

On to `Cc1cc(O)c(-c2ccc([C@@H](C)CN(C)C)cc2)c2c1[nH]c(=O)c1sccc12`, for which the cell viability is 9.34% and 22.8%.

`CC1(C)CC[C@]2(C(=O)O)CC[C@]3(C)C(=CC[C@@H]4[C@@]5(C)CC[C@H](O)C(C)(C)[C@@H]5CC[C@]43C)[C@@H]2C1` [Oleanolic Acid (Caryophyllin)]: the cell viability was 96.5% and 91.2%.

As for `C[C@@H]1CC[C@@]2(OC1)O[C@H]1C[C@H]3[C@@H]4CC=C5C[C@@H](O[C@@H]6O[C@H](CO)[C@@H](O)[C@H](O)[C@H]6O)CC[C@]5(C)[C@H]4CC[C@]3(C)[C@H]1[C@@H]2C` [Trillin], the cell viability was 87.5% and 97.2%.

As to `CCCCCCOC(=O)c1cc(=O)c(O)c2c(O)c(O)c(OC)cc2c1`, the cell viability was 14.8% and 16.8%.
